Screens deposited in PubChem BioAssay by National Center for Advancing Translational Sciences (NCATS).
The list is not random: actives were taken first. Their share in the collection is about 2.9%.
Integrin act MD: activates integrin-mediated alleviation for muscular dystrophy; Potency, µM (series often up to 38.3 µM), without a hit: at the top dose activation, usual class: activators; hit rate 0.064% among 350,000; alpha7betagal myoblasts, beta-gal FDG fluorescence, 48 h; active means well fitted activation curve with a large enough effect; inconclusive means small, poorly fitted or top-dose-only effect; inactive means no such curve, though single readings can be large or run the other way;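 further: potency means the concentration at half of the fitted maximal effect; 100% = response of the positive control SU9516; nearly all actives have a fitted effect of over 60% in size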
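alpha7betagal+/- myoblasts (passage 13, 250/well) treated 48 h at 37C with compounds at 1:260 dilution of DMSO stock. Lysed, then beta-galactosidase activity read as FDG fluorescence (ex 480/em 540) after 30 min, with pre-read for autofluorescence.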
D3 antag: antagonists of human D3 dopamine receptor. hit rate 2.5% among 360,000. P35462. D3R cells, DiscoveRx beta-arrestin luminescence, antagonist mode; stronger effect = lower value. max response, negative = inhibition, %; in the data active means max response below about -50%; inconclusive means no clear call, values can overlap the other calls; further: on the % scale 0 is the no-effect control and ±100 the full control effect
Target sequence (P35462 whole entry, looked up): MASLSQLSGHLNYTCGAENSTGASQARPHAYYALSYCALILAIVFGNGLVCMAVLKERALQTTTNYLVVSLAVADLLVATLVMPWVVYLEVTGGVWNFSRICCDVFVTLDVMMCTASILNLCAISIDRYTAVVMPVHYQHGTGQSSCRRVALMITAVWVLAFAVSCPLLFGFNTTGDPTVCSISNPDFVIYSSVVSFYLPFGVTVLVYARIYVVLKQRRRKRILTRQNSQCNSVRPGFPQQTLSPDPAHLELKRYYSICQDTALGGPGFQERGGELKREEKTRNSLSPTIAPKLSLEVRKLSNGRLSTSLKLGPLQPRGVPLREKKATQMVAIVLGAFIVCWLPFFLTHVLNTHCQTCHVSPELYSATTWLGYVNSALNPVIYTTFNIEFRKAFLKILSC
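Cells expressing the human receptor were seeded at 1500 cells/well, incubated overnight at 37 degrees C in 5% CO2, then exposed to library compounds with dopamine controls for 90 minutes at 37 degrees C before luminescent detection.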
D3 ag: D3 dopamine receptor (human) agonism; P35462; D3R DiscoveRx beta-arrestin cells, luminescence, 90 min; max activation, %; hit rate 0.58% among 410,000; AID 652048; in the data active means max activation above about 30%; further: 0% is about no effect
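Agonist mode: compounds and dopamine controls were applied to plated cells for 90 min at 37 degrees C after an overnight attachment at 1500 cells/well. Luminescent read-out followed 30 - 60 minutes at room temperature with DiscoveRx detection reagent.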
The depositor's hits bear a star; ? = inconclusive; / = no result shown; [ ] = remark or other dose.

SMILES	Integrin act MD	D3 antag	D3 ag
CC(=O)c1c(C)[nH]c(C(=O)OCC(=O)c2ccc(C)s2)c1C	-2%	-3	44*
CCOc1ccc(NC(=O)CN(C)CC(=O)NC2CCCc3ccccc32)cc1OCC (centres undefined)	8%	5	4
COc1ccc(F)cc1C1=CC(=O)C[C@H](c2ccc3c(c2)OCO3)C1	-21%	-23	-24
CC1CCN(C(=O)c2ccc(S(=O)(=O)Cc3cccc(F)c3)c([N+](=O)[O-])c2)CC1	-52%	21	-1
OCC[C@H]1C[C@H](O)[C@@H](O)[C@]2(Cc3ccccc3O2)O1	23%	-68*	2
O=C(c1ccc(-n2cccc2)cc1)N1CCN(Cc2ccccc2)CC1	6%	-23	-6
CCOc1ccc(NC(=O)CN(C)C(=O)c2ccc(N3CCCCC3)c([N+](=O)[O-])c2)cc1OCC	6%	8	0
CC1(Cc2cccc(F)c2)C(=O)Nc2ccc(-c3cccnc3)cc21 (centres undefined)	/	-17	-19
CN(CC(=O)Nc1ccccc1Cl)C(=O)c1cc2c(s1)CCCCC2	-7%	-11	2
Cc1nc(CN2C(=O)C3(CCC3)ON=C2c2cccc(Cl)c2)cs1	/	10	6
Cc1sc2ncnc(SCC(=O)N3c4ccccc4Sc4ccc(Cl)cc43)c2c1C	-20%	11	3
Oc1c(CN2CCOCC2)cc(CN2CCOCC2)c(O)c1CN1CCOCC1	0%	8	-1
Cc1ccc(C)c(CN2CCC(CNC(=O)Cn3ncc4c([nH]c5ccccc54)c3=O)CC2)c1	/	/	-4
S=c1[nH]nc(COc2ccccc2)n1/N=C/c1ccc(Cl)c(Cl)c1	2%	-22	-4
Oc1ccc(C[C@H]2CN([C@@H](Cc3ccccc3)CN3CCCC3CN3C(=S)NC[C@@H]3Cc3ccccc3)C(=S)N2CCc2ccccc2)cc1 (some centres undefined)	/	5	0
COc1ccc(NC(=O)/C(C#N)=C/c2ccc(OCCN3CCOCC3)c(OC)c2)c(OC)c1	1%	15	13
CCCn1cc(SCC(=O)Nc2cc(C)on2)c2ccccc21	14%	-20	-22
CCCCn1c(NCc2cc(C)ccc2O)nc2ccccc21	3%	?	-4
COCCN1C(=O)N[C@@H](c2cccs2)C(C(C)=O)=C1C	-6%	-17	35*
C/C(=C\COc1ccc2ccc(=O)oc2c1)CC[C@@H](O)C(C)(C)O	-14%	1	-1
O=C(OC1CC2CC1[C@H]1CCCCN1C2=O)N1CCN(S(=O)(=O)c2ccccc2)CC1 (some centres undefined)	/	-53*	2
Cc1ccccc1N1CCN(CCc2nnc3n2CCCC3)CC1	/	/	35*
CCOC(=O)c1c(C)[nH]c(C(=O)OCC(=O)NCc2ccco2)c1C	2%	21	1
COc1ccccc1CNS(=O)(=O)CCNC1CCCCC1	27%	-73*	-25
COc1ccc(Nc2nc(N3CCCC3)nc(N3CCCC3)n2)c(OC)c1	-5%	44	146*
SMILES	Integrin act MD	D3 antag	D3 ag
CC(C)(C)c1ccc(S(=O)(=O)N2CCCC2C(=O)NC2=NCCS2)cc1 (centres undefined)	-3%	4	-1
Cn1c(N)c(C(=O)COC(=O)CN2C(=O)c3ccccc3C2=O)c(=O)n(C)c1=O	9%	-2	0
CN(CC(=O)NCCc1ccccc1)S(=O)(=O)c1ccc(Br)s1	?	-78*	-30
CCCCN(C)/C=N/c1c(C#N)cnn1-c1ccc(C)cc1	-8%	15	-1
O=C(CCCc1ccccc1)NCCCN1CCOCC1	4%	5	-5
O=C(NCc1ccccc1)Nc1cccn(Cc2cccc(F)c2)c1=O	-2%	9	2
S=c1[nH]nc(Cn2cnc3ccccc32)n1-c1ccccc1	8.9µM*	2	-1
O=C1OC2CC3CC1CC(O)(C3)C2 (centres undefined)	1%	5	0
COC(=O)c1ccc(NC(=O)CSc2nn3c(=O)c(C)nnc3s2)cc1	-4%	-5	-15
COc1cc(OC)cc(C(=O)N2CCN(C3CCCCC3)CC2)c1	-4%	?	-6
CN1CCN(C(c2ccc(Br)cc2)c2cc(Cl)c3cccnc3c2O)CC1 (centres undefined)	-70%	-76*	-9
Clc1ccc(CN2CCN(c3ncccn3)CC2)cc1	-6%	14	36*
Cc1ccccc1C(=O)NCC(=O)OCC(=O)NNC(=O)c1ccccc1F	-6%	?	-7
CC1CCN(C2=NC(=O)/C(=C/c3cccc(O)c3)S2)CC1	-1%	-85*	-37
COc1ccc(OCCSc2nc(C)nc3ccccc23)cc1	-15%	63	55*
C=CCn1c(-c2cccc(OCC)c2)n[nH]c1=S	3%	2	9
O=C(COC(=O)/C=C/c1cccs1)Nc1cccc(S(=O)(=O)N2CCOCC2)c1	0%	-7	-13
CCC1=C(OC(=O)N(CC)CC)N2C(=O)OC(=NCC3CC3)[C@]2(C)[C@H]2C1=CC[C@H]1C(=O)N(C)C(=O)[C@H]12	3%	33	11
COc1ccc(-c2onc3ccc(C(=O)/C=C/N(C)C)cc23)cc1	0%	4	-9
O=C(CCNC(=O)c1ccccc1)NCc1ccccc1F	-20%	0	0
COC(=O)c1[nH]c2cc(OC)ccc2c1NC(=O)CCN1CCSCC1	7%	-70*	-2
COc1ccc2c(c1)CC/C(=C/c1ccccn1)C2=O	0%	-24	-9
CCS(=O)(=O)N1CCN(C(=O)c2cccnc2)CC1	13%	27	3
CCc1nn(CC(=O)NCCCN(CC(C)C)CC(C)C)c(=O)c2cc3sc(C)cc3n12	/	/	-5
CCOC(=O)C1(Cc2ccccc2C(F)(F)F)CCN(C(C)CCn2cccn2)CC1 (centres undefined)	-30%	-50*	-26
SMILES	Integrin act MD	D3 antag	D3 ag
COc1ccccc1CNc1nc2c(S(=O)(=O)c3ccccc3)nnn2c2ccc(Cl)cc12	/	/	-1
Cn1cccc1/C=C(/C#N)c1ccc(F)cc1	-16%	2	-3
O=C(Nc1ccc(Nc2ccccc2)cc1)c1ccc(Cl)cc1[N+](=O)[O-]	15%	-66*	-15
COc1ccc(N=c2oc3c(OC)cccc3cc2C(=O)NCc2ccco2)cc1OC	13%	18	33*
CCOC(=O)c1ccc(NC(=O)CN2CCN(C(=O)c3ccco3)CC2)cc1	8%	15	36*
CC(=O)c1ccc(N2CCN(CC(=O)Nc3cc(C)on3)CC2)cc1	?	1	-8
CCN(CC)C(=O)C1=C(C)N(CCCN2CCCC2=O)C(=O)C(CC(=O)NCC2CCCCC2)C1 (centres undefined)	16%	5	2
CC(NCCCSc1ccccc1)C(O)c1ccc(O)cc1 (centres undefined)	-25%	-62*	-14
C(=C\c1ccccc1)/CN1CCN(C(c2ccccc2)c2nnnn2Cc2ccccc2)CC1 (centres undefined)	/	-71*	-18
CCNc1nc(NOC)nc(OCC#N)n1	-7%	6	-4
CC(C)OC(=O)C(CC(=O)O)NCc1ccccc1 (centres undefined)	-2%	?	-2
COc1ccccc1NC(=O)CN1CCN(c2ccccc2OC)CC1	-1%	9	0
COc1cc(/C=C2\COC/C(=C\c3ccc(O)c(OC)c3)C2=O)ccc1O	0%	-90*	-27
CNC(=S)N/N=C/c1ccc(N(C)C)cc1	6%	-10	5
COc1ccccc1N1CCN(CC(=O)c2c(C)[nH]c3ccccc23)CC1	-36%	?	-21
